# From PubChem
# TDP1 block – inhibitors of human tyrosyl-DNA phosphodiesterase TDP1. Q9NUW8. Potency, µM (titrated, usually from 130 µM), without a hit: at the highest dose activity change, negative = inhibition, usual class: inhibitors. recombinant TDP1, AlphaScreen DNA substrate cleavage. 0.28% of 350,000 active; note: nearly all actives have a fitted effect of over 40% in size
#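 Steps: enzyme plus compound, 15 min RT; add biotin/phosphotyrosine-FITC oligonucleotide (15 nM final), react 5 min; add donor/acceptor beads (10 ug/ml final), 10 min; read AlphaScreen. Tdp1 at 1 nM final.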
# DT40 TDP1 no CPT – qHTS for Inhibitors of human tyrosyl-DNA phosphodiesterase 1 (TDP1): qHTS in cells in absence of CPT; DT40 Tdp1-/- hTDP1 cells, no CPT, ATP luminescence, 48 h; Potency, µM (doses to about 46.2 µM), inactives show at the top dose activity change, negative = growth inhibition, usual class: inhibitors; 15% of 420,000 active; note: nearly all actives have a fitted effect of over 55% in size
#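 Seeded 400 DT40-hTDP1 cells/well (vehicle DMSO, no 20 nM CPT); pinned compounds; ≥48 hr at 37 °C; CellTiter-Glo luminescence as viability measure.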
# VP16 counter – counter-screen for ROR gamma inhibitors: Gal4-VP16 reporter. Drosophila S2 Gal4-VP16 UAS-luciferase, luminescence, 20 h. Potency, µM (doses to about 53.6 µM), for inactives: top-dose activity, negative = inhibition, actives largely listed as inhibitors. 3.5% of 310,000 active. AID 2546;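 note: Gal4-VP16 expression switched on by copper sulfate through the metallothionein promoter; nearly all actives have a fitted effect of over 50% in size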
# RORg inh – ROR gamma (mouse) transcription inhibition | AID 2551 | Potency, µM (doses to about 53.6 µM), for inactives: at the highest dose activity change, negative = inhibition, usual class: inhibitors | 5.4% of 310,000 active | Drosophila S2 Gal4-RORgamma UAS-luciferase reporter, 20 h; note: nearly all actives have a fitted effect of over 60% in size
# Target sequence (P51450 whole entry, looked up, the tested form may be a part): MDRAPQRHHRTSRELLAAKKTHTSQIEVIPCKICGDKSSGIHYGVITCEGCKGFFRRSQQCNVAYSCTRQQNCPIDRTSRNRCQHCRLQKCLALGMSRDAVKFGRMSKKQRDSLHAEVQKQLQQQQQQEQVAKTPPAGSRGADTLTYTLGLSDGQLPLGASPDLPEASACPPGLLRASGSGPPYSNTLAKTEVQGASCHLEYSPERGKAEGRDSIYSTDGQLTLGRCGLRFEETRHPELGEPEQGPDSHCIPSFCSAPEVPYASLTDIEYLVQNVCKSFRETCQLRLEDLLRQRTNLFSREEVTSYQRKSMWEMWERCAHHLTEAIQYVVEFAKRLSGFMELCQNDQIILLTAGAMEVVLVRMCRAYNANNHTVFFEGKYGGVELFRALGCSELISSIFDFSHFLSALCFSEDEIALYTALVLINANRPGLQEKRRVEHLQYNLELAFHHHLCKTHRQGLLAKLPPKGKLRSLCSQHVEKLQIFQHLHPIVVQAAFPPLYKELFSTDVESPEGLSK
#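 Compounds are pin-transferred onto Drosophila Schneider cells expressing a copper-inducible Gal4–ROR gamma transactivation domain fusion. After 1 hr, copper sulfate is added to 700 uM final; luciferase is read 20 hr later.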
# DT40 TDP1 CPT – growth inhibition of DT40 Tdp1-/-;hTDP1 cells with camptothecin (screen for TDP1 inhibitors). 12% of 420,000 active. chicken DT40 Tdp1-/-;hTDP1 cells + 20 nM CPT, ATP luminescence, 48 h. Potency, µM (top dose mostly 46.2 µM), inactives show at the highest dose activity change, negative = growth inhibition, hits mostly inhibitors; note: nearly all actives have a fitted effect of over 55% in size
#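 Chicken DT40 Tdp1-/- cells complemented with human TDP1, 400 cells/well, exposed to compounds plus 20 nM camptothecin for at least 48 h at 37 C; viability read as ATP content by CellTiter-Glo luminescence.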
# * marks the source's active call; other numbers are inactive results; ? = inconclusive; . = no result given; [ ] = dose if it differs, or a comment. Most compounds without a hit are left out; they make up all but 19% or so of the library. Calls come from the whole dose curve; as a rule, active = well fitted curve in the direction sought with a large enough effect; inconclusive = small, poorly fitted or top-dose-only effect, or another doubt; inactive = no such curve, though single readings can be large; an effect the other way counts as inactive or inconclusive. % is set by controls: 0 for no effect and ±100 for the full control effect; potency is the fitted concentration of half-maximal effect.
SMILES,TDP1 block,DT40 TDP1 no CPT,VP16 counter,RORg inh,DT40 TDP1 CPT
CCCCCC1C(=O)N2C=C(c3ccccc3)c3ccccc3N2C1=O (configuration not stated),.,-15%,.,.,-16%
CCOc1ccc2nc(SCC(=O)Nc3ccc(F)cc3)nc(-c3ccccc3)c2c1,2%,-1%,.,.,-5%
Cc1ccc(N2CCN(C(=S)Nc3ccccc3C)CC2)cc1,.,0%,?,10µM*,6%
COc1ccc(NC(=O)c2ccc3c(=O)n(-c4ccc(OC)cc4OC)c(=S)[nH]c3c2)c(OC)c1,5%,21µM*,8.9µM*,2.8µM*,23µM*
CSc1nc(NCc2ccccc2)c2c3c(sc2n1)CN(C)CC3,7%,23µM*,2%,1%,23µM*
COc1cc(CNC(=O)CSCc2nc3cccnc3n2C2CCCCC2)cc(OC)c1OC,3%,?,.,.,?
Cc1cn([C@H]2C[C@H](O)[C@@H](CNC(=O)CNC(=O)CN)O2)c(=O)[nH]c1=O,.,0%,.,.,3%
CS(=O)(=O)N(CCc1ccccc1)CC(=O)NCc1ccccc1Cl,-4%,?,?,16%,-12%
Oc1ccccc1-c1nc(-c2cccs2)c(-c2cccs2)[nH]1,5%,?,.,.,?
CCOc1ccc2[nH]cc(S(=O)(=O)c3ccc(C)cc3)c(=O)c2c1,3%,?,-6%,?,?
O=C(NCCc1ccccn1)c1ccc(OC(F)F)cc1,3%,-6%,?,?,-15%
COc1cccc(-n2nnnc2SCC(=O)NCc2ccc3c(c2)OCO3)c1,3%,-19%,0%,18%,?
COc1cc(C)ccc1OCc1cc(C(=O)NC(c2ccccn2)C(F)(F)F)no1 (configuration not stated),.,?,.,.,0.65µM*
CCOc1ccccc1NC(=O)C(OC(=O)C1CC1)c1ccccc1 (configuration not stated),-2%,4%,0%,18%,-3%
O=C(CN1C(=O)c2cccc3cccc(c23)C1=O)N1CCN(Cc2ccc3c(c2)OCO3)CC1,0%,18µM*,-2%[0.365 µM],18%,21µM*
Cc1cc(C)nc(/N=C(\N)Nc2cccc(OCc3ccccc3)c2)n1,.,12µM*,-21%,-37%,16µM*
C/C(=N\NC(=O)c1cc(C)nc2ccccc12)c1cccs1,-1%,-28%,-4%,-33%,-2%
Cc1ccc(C(=O)NCCc2c[nH]c3ccccc23)c(C)c1,.,-44%,-10%,?,-7%
Cn1cccc1CC(=O)NNC(=S)Nc1ccc(Cl)cc1Cl,5%,5%,?,?,?
COc1ccc(Cl)cc1NC(=S)N(CCCN1CCOCC1)Cc1cn(C)c2ccccc12,5%,?,?,13µM*,13µM*
COC(=O)c1cc2c(-c3ccccc3)c(C)c3ccccn3c-2c1C(=O)OC,12%,?,-7%,-32%,?
CCC(C)(C)c1nnc(NC(=O)c2ccc([N+](=O)[O-])cc2)s1,4%,-2%,24%,12%,-15%
Cc1c(C(=O)NN)sc(=S)n1C,8%,-10%,-14%,11%,-12%
Cc1cc(NC(=O)c2cnn3c(C(F)F)cc(C4CC4)nc23)no1,0%,12µM*,-9%,-37%,?
CC(C)c1ccc(Nc2nnc(SCC(=O)Nc3ncc(S(=O)(=O)c4ccc([N+](=O)[O-])cc4)s3)s2)cc1,3%,?,-4%,10µM*,?
SMILES,TDP1 block,DT40 TDP1 no CPT,VP16 counter,RORg inh,DT40 TDP1 CPT
Clc1ccc2c(NCCNC3CCCCC3)ccnc2c1,.,15µM*,.,.,16µM*
CC(C)N(C(=O)CN1C(=O)NC2(CCCCCC2)C1=O)C(C)C,-6%,1%,-6%,3%,5%
c1ccc(CNc2nc(-c3cccnc3)nc3ccccc23)cc1,.,?,8%,22%,?
CCn1c(=O)c(CCC(=O)N2CCN(c3ccccn3)CC2)c(C)c2c(C)nn(-c3ccccc3)c21,10%,21µM*,1%,-17%,16µM*
C[C@@H]1CN([C@@H](C)CO)C(=O)c2cc(NC(=O)C3CC3)ccc2O[C@@H]1CN(C)Cc1ccc(Cl)c(Cl)c1,4%,23µM*,.,.,21µM*
N=c1c(C(=O)NCCc2ccccc2)cc2c(=O)n3ccccc3nc2n1CCCN1CCOCC1,6%,15µM*,-9%,31%,-26%
COc1ccc(C(=O)CCC(=O)N2CCN(c3cccc(Cl)c3)CC2)cc1,.,23µM*,-6%,30%,16µM*
CC(=O)C1=CCC(c2cccc(Cl)c2)N(S(=O)(=O)c2ccc(C)cc2)C1 (configuration not stated),.,10µM*,.,.,15µM*
CC1=C/C(=N\N=C2\NC(=O)C(CC(=O)Nc3ccccc3)S2)CC(C)(C)C1 (configuration not stated),8%,?,?,1.6µM*,?
CCOc1ccccc1C(=O)Nc1cc2c(cc1N1CCCCC1)n(C)c(=O)n2C,2%,18µM*,.,.,15µM*
CCCN1CCC(=O)N([C@H](COc2ccccc2)CC(C)C)CC1,.,?,-1%,-9%,?
Cc1c(C(=O)NCCS(=O)(=O)N2CCN(c3ccccc3F)CC2)cccc1[N+](=O)[O-],0%,21µM*,-5%,13%,?
NC(=O)c1sc2nc3c(c(-c4ccco4)c2c1N)CCC3,6%,14µM*,10%,5%,?
Cc1cccc(N2CCN(C(=O)CCCn3ncn4c(cc5occc54)c3=O)CC2)c1C,5%,26µM*,.,.,?
C=C(C(=O)c1ccccc1)C(c1ccccc1)C(C)C(=O)c1ccccc1 (configuration not stated),3%,?,16µM*,2.8µM*,?
CC(=O)c1c[nH]c(C(=O)NCc2cccc(C(F)(F)F)c2)c1,.,24%,12%,-19%,11%
CCC(C)NCC(O)(c1ccc(Cl)cc1)c1ccc(Cl)cc1 (configuration not stated),3%,23µM*,12%,-18%,23µM*
COc1cc(C2CC(=O)Oc3cc4c(cc32)OCO4)cc(OC)c1OC (configuration not stated),-4%[56.1 µM],-7%,6%,-12%,-22%
C/C(=N\NC(=O)c1nc2ccccn2c1C)c1cc2ccccc2o1,10%,?,?,13µM*,-24%
Cc1ccc(CNC(=O)c2ccc(S(=O)(=O)N3CCCCCC3)cc2)cc1,.,4.1µM*,.,.,21µM*
